PubChem BioAssay AID504757 (Sanford-Burnham Center for Chemical Genomics, 2011)
The other results are listed elsewhere or left out. Activity calls are given as the source filed them. Cut-off read from the data, not from the text of the source: active = inhibition above about 39%; inactive = the rest.

Molecular target: Cysteine protease ATG4B (Homo sapiens) (UniProt Q9Y4P1)
Assay: ATG4B protease inhibitors, retest, confirmation, biochemical, fluorescence, single concentration (AID 504757)
Details: ATG4B protease fluorescent substrate cleavage assay; at 8.33 µM; active compounds read high

Chain of Cysteine protease ATG4B (Homo sapiens) (Q9Y4P1 whole entry, looked up): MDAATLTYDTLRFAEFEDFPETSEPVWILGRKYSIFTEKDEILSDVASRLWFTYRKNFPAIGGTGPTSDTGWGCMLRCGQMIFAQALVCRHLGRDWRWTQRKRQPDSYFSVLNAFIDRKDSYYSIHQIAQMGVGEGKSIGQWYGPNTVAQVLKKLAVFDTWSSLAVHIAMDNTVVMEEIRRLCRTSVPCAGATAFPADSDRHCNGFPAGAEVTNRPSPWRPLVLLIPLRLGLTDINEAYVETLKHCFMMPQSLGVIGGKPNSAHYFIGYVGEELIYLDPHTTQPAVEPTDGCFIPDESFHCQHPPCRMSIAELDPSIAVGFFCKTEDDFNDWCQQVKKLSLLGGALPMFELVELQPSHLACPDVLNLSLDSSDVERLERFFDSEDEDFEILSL

For `Cc1cc(OCc2cc(C(=O)O)oc2C)c2c3c(c(=O)oc2c1)CCCC3`, which inhibition is on record?
The inhibition was 66.3% (active).
